Measured values published in PubChem BioAssay AID1159580 (chemical genetic matrix, 2015).
Hit rate of the full screen: of about 5,500 compounds, about 2,000 (36%) were called active. About 18% were inconclusive and are not listed. Cut-off read from the data, not from the text of the source: active = normalized growth mostly below about 0.91 (no sharp cut-off); inconclusive = no clear call, values can overlap the other calls; inactive = mostly above about 0.92. The list shows a part of the results.

Assay: chemical genetic growth profiling, strain panel (AID 1159580);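 note: tested at 20 µM; growth read once vehicle control cultures reached saturation at 30 °C; 1 = growth at the plate median or of vehicle wells; lower values mean less growth of the strain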
Conditions: growth OD

Measured: normalized growth

Nc1c(Br)cc(Br)cc1CNC1CCC(O)CC1 (stereo not given)
inactive: S. cerevisiae deletion strains, locus YJR066W, strain TOR1, active compounds read low 0.936 | S. cerevisiae deletion strains, locus YKL009W, strain mrt4, active compounds read low 0.985 | S. cerevisiae deletion strains, locus YKL068W, active compounds read low 0.997 | S. cerevisiae deletion strains, locus YKL085W, strain MDH1 (second series), active compounds read low 1 | S. cerevisiae deletion strains, locus YKL085W, strain MDH1, active compounds read low 1 | S. cerevisiae deletion strains, locus YKL160W, strain elf1, active compounds read low 1 | S. cerevisiae deletion strains, locus YKL190W, strain CNB1, active compounds read low 1.01 | S. cerevisiae deletion strains, locus YKR001C, strain vps1, active compounds read low 0.994 | S. cerevisiae deletion strains, locus YKR026C, strain gcn3, active compounds read low 1.01 | S. cerevisiae deletion strains, locus YKR091W, strain srl3, active compounds read low 1.02 | S. cerevisiae deletion strains, locus YLL001W, strain dnm1, active compounds read low 1.02 | S. cerevisiae deletion strains, locus YLL026W, active compounds read low 1.01 | S. cerevisiae deletion strains, locus YLL041C, strain sdh2, active compounds read low 0.993 | S. cerevisiae deletion strains, locus YLR027C, strain aat2, active compounds read low 0.997 | S. cerevisiae deletion strains, locus YLR039C, strain RIC1, active compounds read low 1.03 | S. cerevisiae deletion strains, locus YLR058C, strain SHM2, active compounds read low 1 | S. cerevisiae deletion strains, locus YLR102C, strain apc9, active compounds read low 1.01 | S. cerevisiae deletion strains, locus YLR113W, strain HOG1, active compounds read low 1.07 | S. cerevisiae deletion strains, locus YLR221C, strain rsa3, active compounds read low 1.01 | S. cerevisiae deletion strains, locus YLR258W, strain gsy2, active compounds read low 1 | S. cerevisiae deletion strains, locus YLR262C, strain YPT6 (second series), active compounds read low 0.974 | S. cerevisiae deletion strains, locus YLR262C, strain YPT6, active compounds read low 1.04 | S. cerevisiae deletion strains, locus YLR268W, strain sec22, active compounds read low 0.982 | S. cerevisiae deletion strains, locus YLR320W, strain mms22, active compounds read low 1.03 | S. cerevisiae deletion strains, locus YLR330W, strain CHS5, active compounds read low 1.01 | S. cerevisiae deletion strains, locus YLR342W, strain FKS1 (second series), active compounds read low 1.01 | S. cerevisiae deletion strains, locus YLR342W, strain FKS1, active compounds read low 1.02 | S. cerevisiae deletion strains, locus YLR357W, strain rsc2, active compounds read low 1.03 | S. cerevisiae deletion strains, locus YLR370C, strain arc18, active compounds read low 0.997 | S. cerevisiae deletion strains, locus YLR371W, strain rom2, active compounds read low 1.01 | S. cerevisiae deletion strains, locus YLR384C, strain iki3, active compounds read low 1.01 | S. cerevisiae deletion strains, locus YLR418C, strain cdc73, active compounds read low 0.949 | S. cerevisiae deletion strains, locus YML016C, strain PPZ1, active compounds read low 1 | S. cerevisiae deletion strains, locus YML032C, strain rad52, active compounds read low 0.996 | S. cerevisiae deletion strains, locus YML120C, strain ndi1, active compounds read low 1.05 | S. cerevisiae deletion strains, locus YML124C, strain tub3, active compounds read low 0.996 | S. cerevisiae deletion strains, locus YMR058W, strain fet3, active compounds read low 1.02 | S. cerevisiae deletion strains, locus YMR078C, strain ctf18, active compounds read low 1.01 | S. cerevisiae deletion strains, locus YMR125W, strain sto1, active compounds read low 1.01 | S. cerevisiae deletion strains, locus YMR129W, active compounds read low 1.02 | S. cerevisiae deletion strains, locus YMR205C, strain PFK2, active compounds read low 1 | S. cerevisiae deletion strains, locus YMR223W, strain ubp8, active compounds read low 0.991 | S. cerevisiae deletion strains, locus YMR231W, strain pep5, active compounds read low 1.02 | S. cerevisiae deletion strains, locus YMR307W, strain GAS1, active compounds read low 1.12 | S. cerevisiae deletion strains, locus YNL067W, strain RPL9B, active compounds read low 0.994 | S. cerevisiae deletion strains, locus YNL071W, strain lat1, active compounds read low 1.01 | S. cerevisiae deletion strains, locus YNL128W, strain TEP1, active compounds read low 1.02 | S. cerevisiae deletion strains, locus YNL153C, strain GIM3, active compounds read low 0.99 | S. cerevisiae deletion strains, locus YNL183C, strain NPR1, active compounds read low 0.981 | S. cerevisiae deletion strains, locus YNL209W, strain ssb2, active compounds read low 1 | S. cerevisiae deletion strains, locus YNL233W, strain BNI4, active compounds read low 0.991 | S. cerevisiae deletion strains, locus YNL248C, strain rpa49, active compounds read low 1 | S. cerevisiae deletion strains, locus YNL250W, strain rad50, active compounds read low 0.994 | S. cerevisiae deletion strains, locus YNL271C, strain bni1, active compounds read low 1 | S. cerevisiae deletion strains, locus YNL298W, strain CLA4, active compounds read low 1.03 | S. cerevisiae deletion strains, locus YNL307C, strain MCK1, active compounds read low 1.01 | S. cerevisiae deletion strains, locus YNL322C, strain KRE1 (second series), active compounds read low 1.02 | S. cerevisiae deletion strains, locus YNL322C, strain KRE1, active compounds read low 1 | S. cerevisiae deletion strains, locus YNR049C, strain mso1, active compounds read low 0.987 | S. cerevisiae deletion strains, locus YNR052C, strain pop2, active compounds read low 1 | S. cerevisiae deletion strains, locus YOL006C, strain TOP1, active compounds read low 0.95 | S. cerevisiae deletion strains, locus YOL012C, strain htz1 0.731 | S. cerevisiae deletion strains, locus YOL147C, strain pex11, active compounds read low 0.998 | S. cerevisiae deletion strains, locus YOR001W, strain rrp6, active compounds read low 0.996 | S. cerevisiae deletion strains, locus YOR061W, strain CKA2, active compounds read low 1.01 | S. cerevisiae deletion strains, locus YOR069W, strain VPS5, active compounds read low 1 | S. cerevisiae deletion strains, locus YOR070C, strain gyp1, active compounds read low 1 | S. cerevisiae deletion strains, locus YOR080W, strain dia2, active compounds read low 1.02 | S. cerevisiae deletion strains, locus YOR083W, strain WHI5, active compounds read low 0.997 | S. cerevisiae deletion strains, locus YOR106W, strain vam3, active compounds read low 1.02 | S. cerevisiae deletion strains, locus YOR136W, strain idh2, active compounds read low 0.995 | S. cerevisiae deletion strains, locus YOR144C, strain elg1, active compounds read low 0.994 | S. cerevisiae deletion strains, locus YOR184W, strain ser1, active compounds read low 0.992 | S. cerevisiae deletion strains, locus YOR231W, strain MKK1, active compounds read low 1.06 | S. cerevisiae deletion strains, locus YOR265W, strain rbl2, active compounds read low 1.01 | S. cerevisiae deletion strains, locus YOR270C, strain vph1, active compounds read low 1.01 | S. cerevisiae deletion strains, locus YOR290C, strain snf2, active compounds read low 0.984 | S. cerevisiae deletion strains, locus YOR316C, strain cot1, active compounds read low 1 | S. cerevisiae deletion strains, locus YPL051W, strain arl3, active compounds read low 1.01 | S. cerevisiae deletion strains, locus YPL055C, strain LGE1, active compounds read low 0.978 | S. cerevisiae deletion strains, locus YPL078C, strain atp4, active compounds read low 0.999 | S. cerevisiae deletion strains, locus YPL106C, strain sse1, active compounds read low 1.03 | S. cerevisiae deletion strains, locus YPL240C, strain hsp82, active compounds read low 1.01 | S. cerevisiae deletion strains, locus YPL256C, strain CLN2, active compounds read low 1.06 | S. cerevisiae deletion strains, locus YPR119W, strain clb2, active compounds read low 1 | S. cerevisiae deletion strains, locus YPR141C, strain kar3, active compounds read low 0.99 | S. cerevisiae deletion strains, locus YPR163C, strain tif3, active compounds read low 1 | S. cerevisiae deletion strains, locus YPR167C, strain met16, active compounds read low 0.998 | S. cerevisiae deletion strains, strain wtn01, active compounds read low 1 | S. cerevisiae strains, strain wild type, active compounds read low 1.01
